Experimental data: PubChem BioAssay (NCATS)
Records with an inconclusive call do not appear. The source made the active and inactive calls. Unless noted, calls come from the whole dose curve; as a rule, active = well fitted curve in either direction with a large enough effect (not every such curve was filed as active); inconclusive = small, poorly fitted or top-dose-only effect, or another doubt; inactive = flat fitted curve, though single readings scatter.

How the values were obtained:
[1] = biological target: Lysosomal acid glucosylceramidase (Homo sapiens) (UniProt P04062); assay: Glucocerebrosidase-p2 (AID 348; in the data active = potency below about 10 µM; note: potency is the fitted concentration of half-maximal effect); conditions: purified GBA, blue fluorogenic substrate, 40 min
Lysosomal acid glucosylceramidase (Homo sapiens), sequence (P04062 whole entry, looked up): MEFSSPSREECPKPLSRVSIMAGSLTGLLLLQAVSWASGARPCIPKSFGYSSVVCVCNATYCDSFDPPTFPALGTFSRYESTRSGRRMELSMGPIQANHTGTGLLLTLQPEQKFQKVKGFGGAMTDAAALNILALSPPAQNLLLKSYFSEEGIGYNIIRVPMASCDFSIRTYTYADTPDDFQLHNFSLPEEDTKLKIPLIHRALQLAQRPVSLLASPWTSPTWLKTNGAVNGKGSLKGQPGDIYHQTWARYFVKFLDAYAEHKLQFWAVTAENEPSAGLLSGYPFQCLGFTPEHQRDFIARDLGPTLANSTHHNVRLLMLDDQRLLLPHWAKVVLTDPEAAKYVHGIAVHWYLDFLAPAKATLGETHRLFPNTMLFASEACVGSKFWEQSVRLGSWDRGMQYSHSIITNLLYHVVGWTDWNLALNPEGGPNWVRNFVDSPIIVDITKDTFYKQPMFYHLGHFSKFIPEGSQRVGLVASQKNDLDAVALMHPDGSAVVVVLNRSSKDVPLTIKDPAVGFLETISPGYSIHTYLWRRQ
Method in brief: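 Normal human glucocerebrosidase (0.2 nM) with blue fluorogenic substrate (80 uM final) in citrate/phosphate pH 5.9 with 10mM sodium taurocholate, 0.01% tween-20; 40 min RT, NaOH/glycine stop; fluorescence Ex 365/Em 440; AC50 from a titration from 0.6 nM upwards.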

[2] = Stat Signaling Pathway (AID 446); conditions: ME-180 SIE beta-lactamase reporter, IL-6 stimulated, 5 h; at 7.69 µM (top of the series) unless noted;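 note: ME-180 cervical cancer cells given 40 pM IL-6 alongside compound; SIE-controlled beta-lactamase reporter measured as 460/530 nm FRET emission ratio; % is set by controls: 0 for no effect and ±100 for the full control effect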
Method in brief: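 Overnight-plated ME-180 cells bearing a STAT Inducible Element beta-lactamase reporter; 5 h co-exposure to compound and 40 pM IL-6; values normalized to 300 pM IL-6 and 125 nM JAK inhibitor controls.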

[3] = biological target: Glucocorticoid receptor (Homo sapiens) (UniProt P04150); assay: GR-EFC Redistribution (AID 451; calls by dose curve; note: potency is the fitted concentration of half-maximal effect); conditions: CHO-K1 GR-EFC translocation, beta-gal luminescence, 2 h
Glucocorticoid receptor (Homo sapiens), sequence (P04150 whole entry, looked up, the tested form may be a part): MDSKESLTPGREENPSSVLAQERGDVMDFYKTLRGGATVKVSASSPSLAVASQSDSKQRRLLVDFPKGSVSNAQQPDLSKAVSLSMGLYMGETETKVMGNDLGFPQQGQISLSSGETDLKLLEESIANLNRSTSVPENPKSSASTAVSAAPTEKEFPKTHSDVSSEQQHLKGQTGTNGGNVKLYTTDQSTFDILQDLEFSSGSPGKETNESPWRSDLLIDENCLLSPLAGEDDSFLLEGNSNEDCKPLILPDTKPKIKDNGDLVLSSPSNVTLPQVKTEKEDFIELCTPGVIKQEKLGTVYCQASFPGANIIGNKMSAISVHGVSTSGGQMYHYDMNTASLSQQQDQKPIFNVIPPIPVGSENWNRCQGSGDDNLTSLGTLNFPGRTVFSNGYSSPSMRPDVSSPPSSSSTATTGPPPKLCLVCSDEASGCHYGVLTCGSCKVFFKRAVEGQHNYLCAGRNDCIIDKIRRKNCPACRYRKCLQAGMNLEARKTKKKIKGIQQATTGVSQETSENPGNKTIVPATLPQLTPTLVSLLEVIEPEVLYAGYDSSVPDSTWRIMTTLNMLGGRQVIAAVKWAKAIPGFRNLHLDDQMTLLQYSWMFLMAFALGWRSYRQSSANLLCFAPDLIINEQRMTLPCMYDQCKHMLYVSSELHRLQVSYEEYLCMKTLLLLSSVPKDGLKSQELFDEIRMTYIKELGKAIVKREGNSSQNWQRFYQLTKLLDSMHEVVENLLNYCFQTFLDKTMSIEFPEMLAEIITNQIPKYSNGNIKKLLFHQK
Method in brief: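 CHO-K1 cells stably expressing nuclear-localized β-gal enzyme acceptor and GR fused C-terminally to the enzyme donor fragment; ligand-driven nuclear translocation restores β-gal by complementation. Compounds titrated up to 46 uM final, 2 h at 37 °C; luminescence read.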

[4] = biological target: Mitogen-activated protein kinase 10 (Mus musculus) (UniProt Q61831); assay: JNK3 AlphaScreen Assay (AID 530);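 note: kinase came from lysate of stimulated human HepG2 cells; signal reports phosphorylation of biotinylated GST-cJun 1-79 at Ser73 with 10 µM ATP; % is set by controls: 0 for no effect and ±100 for the full control effect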
Method in brief: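 Phosphorylation of biotinylated GST-cJun(1-79) at Ser73 is measured by AlphaScreen proximity luminescence. Enzyme is JNK3 in HepG2 lysates activated with interleukin-1beta and tumor necrosis factor alpha; ATP is 10 uM final.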

[5] = biological target: 3',5'-cyclic-AMP phosphodiesterase 4B (Homo sapiens) (UniProt Q07343); assay: qHTS Assay for Inhibitors of PDE-IV (AID 607; active = well fitted activation curve with a large enough effect in the main read-out, with a control signal flat, not every such curve was filed as active; note: % of control where 0% means no effect)
3',5'-cyclic-AMP phosphodiesterase 4B (Homo sapiens), sequence (Q07343 whole entry, looked up): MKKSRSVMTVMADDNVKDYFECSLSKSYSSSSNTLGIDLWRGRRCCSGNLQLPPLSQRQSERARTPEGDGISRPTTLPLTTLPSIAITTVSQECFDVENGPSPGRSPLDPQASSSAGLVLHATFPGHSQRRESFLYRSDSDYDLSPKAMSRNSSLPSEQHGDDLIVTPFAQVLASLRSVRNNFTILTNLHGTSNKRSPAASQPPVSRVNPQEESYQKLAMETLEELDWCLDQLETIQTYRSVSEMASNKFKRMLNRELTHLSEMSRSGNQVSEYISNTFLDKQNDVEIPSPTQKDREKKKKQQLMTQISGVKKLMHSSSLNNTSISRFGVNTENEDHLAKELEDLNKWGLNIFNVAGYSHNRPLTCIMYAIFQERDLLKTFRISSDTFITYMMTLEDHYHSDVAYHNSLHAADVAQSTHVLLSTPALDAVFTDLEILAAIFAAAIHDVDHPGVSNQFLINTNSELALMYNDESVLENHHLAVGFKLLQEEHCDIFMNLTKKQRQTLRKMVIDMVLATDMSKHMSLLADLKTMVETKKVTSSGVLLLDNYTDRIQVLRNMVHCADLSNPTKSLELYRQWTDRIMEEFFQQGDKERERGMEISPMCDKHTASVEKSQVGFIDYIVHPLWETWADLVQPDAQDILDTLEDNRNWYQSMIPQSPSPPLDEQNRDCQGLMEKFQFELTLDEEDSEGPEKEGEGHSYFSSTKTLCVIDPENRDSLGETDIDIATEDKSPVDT
Method in brief: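 Live HEK293 cells with a modified cyclic nucleotide-gated (CNG) channel report intracellular cAMP via membrane-potential dye fluorescence (ex 535/em 590 nm). Endogenous PDE-IV was targeted. Compounds were tested at up to 22.9 uM final; RO 20-1724 100 uM served as control.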

[6] = qHTS Assay for Lipid Storage Modulators (AID 1519; calls by dose curve); conditions: Drosophila S3 cells, BODIPY lipid droplet/cell ratio, laser cytometry, cells loaded with oleic acid; for activity change, negative = inhibition: at 57.5 µM (top of the series)
Method in brief: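 Cells seeded at 5,000 per well were treated with compounds over a concentration series and loaded with oleic acid (400 uM, as added). Lipid droplet fluorescence (488 nm excitation, 500-530 nm channel) was read by laser-scanning cytometry and normalized to 20 uM Triacsin C.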

[7] = Primary qHTS for small molecule stabilizers of the endoplasmic reticulum resident proteome: Secreted ER Calcium Modulated Protein (SERCaMP) assay (AID 1508630; active = well fitted curve in the direction sought with a large enough effect; an effect the other way counts as inactive or inconclusive; note: % is set by controls: 0 for no effect and ±100 for the full control effect)
Method in brief: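 The SH-SY5Y reporter protocol was run at 3 concentrations up to 38.3 uM (primary) or 11 concentrations (follow-up): 16 h compound, 100 nM thapsigargin for 4 h, then extracellular luciferase luminescence.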

[8] = biological target: Glucocorticoid receptor (Homo sapiens) (UniProt P04150); assay: GR-GFP Redistribution (AID 450;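 active = compounds whose dose series gives a full or clear partial fitted curve of increased nuclear translocation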; note: potency is the fitted concentration of half-maximal effect); conditions: U2OS GR-GFP nuclear translocation, laser cytometry, 2 h
[9] = biological target: Cytochrome P450 3A4 (Homo sapiens) (UniProt P08684); assay: qHTS Assay for Activators of Cytochrome P450 3A4 (AID 885; active = well fitted curve in the direction sought with a large enough effect; an effect the other way counts as inactive or inconclusive; note: nearly all actives have a fitted effect of over 65% in size)
Cytochrome P450 3A4 (Homo sapiens), sequence (P08684 whole entry, looked up): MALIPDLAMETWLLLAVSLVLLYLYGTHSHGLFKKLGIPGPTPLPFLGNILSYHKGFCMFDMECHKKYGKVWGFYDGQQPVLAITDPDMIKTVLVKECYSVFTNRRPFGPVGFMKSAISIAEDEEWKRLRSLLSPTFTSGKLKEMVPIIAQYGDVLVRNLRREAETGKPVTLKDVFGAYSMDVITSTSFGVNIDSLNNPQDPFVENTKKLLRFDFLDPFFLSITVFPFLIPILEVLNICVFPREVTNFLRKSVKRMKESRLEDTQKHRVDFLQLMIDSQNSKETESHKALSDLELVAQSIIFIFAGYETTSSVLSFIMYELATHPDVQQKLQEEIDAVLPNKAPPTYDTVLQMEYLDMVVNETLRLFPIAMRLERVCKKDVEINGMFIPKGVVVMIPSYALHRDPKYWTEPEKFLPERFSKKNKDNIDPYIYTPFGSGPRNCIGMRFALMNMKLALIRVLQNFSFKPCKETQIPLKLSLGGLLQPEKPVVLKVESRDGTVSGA
Method in brief: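 Using 20nM recombinant human CYP3A4 in potassium phosphate (200mM), substrate Luciferin-PPXE at 25uM, luminescent luciferin detection followed a 60-min RT NADPH reaction; data scaled to 57 uM ketoconazole.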

[10] = qHTS Assay for Identification of Small Molecule Agonists for Hypoxia Response Element Signaling Pathway (AID 914; active = well fitted activation curve with a large enough effect in the signal ratio, with a control signal flat, not every such curve was filed as active; the % refers to the signal ratio; note: potency is the fitted concentration of half-maximal effect; for activation: % of control where 0% means no effect); conditions: ME-180 HRE-bla reporter, beta-lactamase ratio, CoCl2, 17 h; activation: stronger effect = higher value
Method in brief: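 Compounds in a titration series were added to ME-180 reporter cells alongside an EC50 level of CoCl2. After 17 hours, beta-lactamase activity was read as the 460nm/530nm emission ratio of CCF4, giving AC50 values.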

[11] = AP1 Signaling Pathway (AID 357); conditions: ME-180 (cervical carcinoma) AP-1-bla reporter, EGF-induced, beta-lactamase ratio, 5 h; at 7.69 µM (top of the series) unless noted;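 note: ME-180 reporter cells stimulated with EGF at its EC50 level; % is set by controls: 0 for no effect and ±100 for the full control effect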
Method in brief: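 Modulation of EGF-driven AP-1 transcription was assessed with a beta-lactamase reporter in ME-180 cells. Compound and EC50 EGF were co-incubated 5 hours at 37 °C before 2.5-hour CCF4 loading at room temperature and dual-emission reading.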

[12] = biological target: Cytochrome P450 1A2 (Homo sapiens) (UniProt P05177); assay: p450-cyp1a2 (AID 410; calls by dose curve; note: potency is the fitted concentration of half-maximal effect;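 for activity change, negative = inhibition: -100% = full effect of reference inhibitor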)
Cytochrome P450 1A2 (Homo sapiens), sequence (P05177 whole entry, looked up): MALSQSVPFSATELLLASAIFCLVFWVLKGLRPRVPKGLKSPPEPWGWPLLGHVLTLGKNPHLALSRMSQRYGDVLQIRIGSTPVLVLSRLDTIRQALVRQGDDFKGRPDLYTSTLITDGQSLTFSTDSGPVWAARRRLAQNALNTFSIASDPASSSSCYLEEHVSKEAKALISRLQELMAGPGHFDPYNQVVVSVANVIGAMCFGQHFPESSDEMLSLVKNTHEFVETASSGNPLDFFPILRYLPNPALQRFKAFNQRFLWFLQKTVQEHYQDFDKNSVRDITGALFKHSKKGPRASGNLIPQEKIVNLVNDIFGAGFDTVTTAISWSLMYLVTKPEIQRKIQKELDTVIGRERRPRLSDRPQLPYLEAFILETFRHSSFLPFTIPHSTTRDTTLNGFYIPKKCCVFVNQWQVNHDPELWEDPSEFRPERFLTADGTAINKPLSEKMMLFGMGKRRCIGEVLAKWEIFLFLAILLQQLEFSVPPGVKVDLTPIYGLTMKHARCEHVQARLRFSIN
Method in brief: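 Luminescent demethylation readout: Luciferin-ME (100uM, equal to Km) turned over by 20nM CYP1A2 for 60 min at room temperature after NADPH regeneration addition, following 10 min compound preincubation. Normalization used 57 uM furafylline as full inhibition.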

[13] = NFAT Signaling Pathway (AID 444); conditions: Jurkat NFAT-bla M1, carbachol, beta-lactamase ratio, 5 h; at 7.69 µM (top of the series) unless noted
Method in brief: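 Jurkat cells carrying an NFAT-driven β-lactamase reporter and co-transfected muscarinic M1 receptor were treated with compound plus carbachol (1 uM final, an EC50 level) for 5 h at 37 °C. CCF4 loading followed for 1 h at RT; 460/530 nm ratio gave %activity.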

[14] = biological target: Cytochrome P450 3A4 (Homo sapiens) (UniProt P08684); assay: qHTS Assay for Inhibitors and Substrates of Cytochrome P450 3A4 (AID 884; active = well fitted curve in the direction sought with a large enough effect; an effect the other way counts as inactive or inconclusive; note: potency is the fitted concentration of half-maximal effect; nearly all actives have a fitted effect of over 50% in size)
Method in brief: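 Luminescent readout of luciferin produced by CYP3A4 (20 nM) dealkylation of Luciferin-PPXE, 25 uM (its KM). NADPH-driven reaction ran 60 min at RT after 10 min compound preincubation; data scaled to 57 uM ketoconazole as 100% inhibition.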

[15] = biological target: Cytochrome P450 2D6 (Homo sapiens) (UniProt P10635); assay: qHTS Assay for Inhibitors and Substrates of Cytochrome P450 2D6 (AID 891; active = well fitted curve in the direction sought with a large enough effect; an effect the other way counts as inactive or inconclusive; note: potency is the fitted concentration of half-maximal effect; nearly all actives have a fitted effect of over 60% in size)
Cytochrome P450 2D6 (Homo sapiens), sequence (P10635 whole entry, looked up): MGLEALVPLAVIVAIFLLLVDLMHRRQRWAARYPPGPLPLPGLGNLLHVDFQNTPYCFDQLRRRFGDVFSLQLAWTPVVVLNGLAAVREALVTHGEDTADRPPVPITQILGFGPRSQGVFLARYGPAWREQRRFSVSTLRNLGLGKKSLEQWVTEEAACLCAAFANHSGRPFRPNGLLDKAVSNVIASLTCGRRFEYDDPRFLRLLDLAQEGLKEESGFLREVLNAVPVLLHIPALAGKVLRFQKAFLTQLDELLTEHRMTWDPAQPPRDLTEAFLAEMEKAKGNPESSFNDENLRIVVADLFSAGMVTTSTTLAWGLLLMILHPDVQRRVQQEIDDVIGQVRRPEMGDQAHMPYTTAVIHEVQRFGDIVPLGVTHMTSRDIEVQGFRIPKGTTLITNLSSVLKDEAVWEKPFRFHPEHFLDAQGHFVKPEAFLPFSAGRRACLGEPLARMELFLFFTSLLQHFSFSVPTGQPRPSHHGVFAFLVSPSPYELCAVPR
Method in brief: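 Luminescent read-out of luciferin formed by 5 nM human CYP2D6 demethylating 30 uM Luciferin-ME EGE (Km level) over 60 min at room temperature after NADPH regeneration addition. Data normalized to full inhibition by 1.43 uM quinidine.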

[16] = Confirmation and Secondary Assay for Modulators of Hemoglobin Beta Chain Splicing at IVS2 654 locus (AID 910; active = well fitted curve in the direction sought with a large enough effect; an effect the other way counts as inactive or inconclusive;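 note: per-well total GFP intensity by laser scanning cytometry after 2-day treatment; % of control where 0% means no effect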)
Method in brief: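 HeLa cells stably carrying EGFP interrupted by mutant beta-globin IVS2-654 intron (CMV-driven) were treated with compound for 2 days at 37C; corrected splicing was scored as total peak GFP intensity per well (488 nm excitation, 500-520 nm emission).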

[17] = Confirmation and Secondary Assay for Modulators of Hemoglobin Beta Chain Splicing at IVS2 705 locus (AID 930; active = well fitted curve in the direction sought with a large enough effect; an effect the other way counts as inactive or inconclusive;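 note: HeLa cells stably expressing the EGFP-705 splicing reporter; GFP fluorescence per well restored by corrected splicing of the IVS2-705 intron in EGFP; % of control where 0% means no effect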)
Method in brief: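 Assay measures total GFP intensity per well in HeLa EGFP-705 cells after 2 days with compound; mis-splicing normally truncates EGFP, so fluorescence indicates corrected splicing.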

[18] = biological target: Ubiquitin carboxyl-terminal hydrolase 1 (Homo sapiens) (UniProt O94782); assay: Inhibitors of USP1/UAF1: Pilot qHTS (AID 504865; active = well fitted curve in the direction sought with a large enough effect; an effect the other way counts as inactive or inconclusive;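 note: rhodamine fluorescence freed from ubiquitin-rhodamine substrate followed over time; top concentration of the series differs between compounds; % is set by controls: 0 for no effect and ±100 for the full control effect; nearly all actives have a fitted effect of over 35% in size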)
Ubiquitin carboxyl-terminal hydrolase 1 (Homo sapiens), sequence (O94782 whole entry, looked up): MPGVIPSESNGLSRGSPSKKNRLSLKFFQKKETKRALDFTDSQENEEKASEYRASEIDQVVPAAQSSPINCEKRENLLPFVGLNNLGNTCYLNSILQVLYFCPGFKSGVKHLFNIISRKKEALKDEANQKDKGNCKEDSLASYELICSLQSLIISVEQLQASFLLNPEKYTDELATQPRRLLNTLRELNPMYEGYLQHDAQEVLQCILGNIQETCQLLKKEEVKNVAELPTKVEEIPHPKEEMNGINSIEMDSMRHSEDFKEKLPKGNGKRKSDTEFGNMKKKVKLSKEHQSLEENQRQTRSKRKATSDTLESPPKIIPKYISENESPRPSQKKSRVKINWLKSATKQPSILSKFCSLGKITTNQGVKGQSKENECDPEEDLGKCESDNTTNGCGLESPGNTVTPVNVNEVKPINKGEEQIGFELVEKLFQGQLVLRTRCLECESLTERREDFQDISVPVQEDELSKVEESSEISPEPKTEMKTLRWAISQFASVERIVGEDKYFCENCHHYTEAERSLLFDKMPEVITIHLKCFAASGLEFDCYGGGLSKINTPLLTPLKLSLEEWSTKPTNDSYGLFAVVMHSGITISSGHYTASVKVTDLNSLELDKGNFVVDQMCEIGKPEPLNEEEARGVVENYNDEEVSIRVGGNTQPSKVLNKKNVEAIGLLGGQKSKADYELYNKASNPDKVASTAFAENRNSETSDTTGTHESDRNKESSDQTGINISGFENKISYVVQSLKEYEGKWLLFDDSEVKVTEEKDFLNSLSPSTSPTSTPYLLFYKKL
Method in brief: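 In 50mM HEPES pH 7.8 containing 0.5mM EDTA, 1mM TCEP, 0.1 mg/ml BSA and 0.01% Tween-20, 1nM USP1/UAF1 is exposed to compound for 15 min, then Ub-Rho (150nM final) is added and fluorescence is read over time.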

[19] = measured here: cell count channel max response
[20] = measured here: lipid channel max response

CC(=O)N1CCC2(CCCN(c3ccncc3)C2)CC1
1.51%: max response [6, 19]
7.47%: max response [6, 20]
inactive: Potency [1] > 11.4 µM | activity, negative = inhibition [2] -5.29% | Potency [3] > 46 µM | Potency [4] | Potency [5] | activity change, negative = inhibition [6] 4.08% | outcome [7]

N#CCCn1c(=O)c(-c2cccs2)nc2cnc(N3CCNCC3)nc21
5.4%: max response [6, 19]
9.49%: max response [6, 20]
inactive: Potency [1] > 11.4 µM | Potency [8] > 9.22 µM | Potency [3] > 46 µM | Potency [5] | activity change, negative = inhibition [6] -0.055% | outcome [7]

COc1ccc(-c2nc3cnc(N4CCNCC4)nc3n(CCC#N)c2=O)cc1
inactive: Potency [1] > 11.4 µM | Potency [8] > 9.22 µM | Potency [3] > 46 µM | Potency [4] | Potency [5] | Potency [9] | activity change, negative = inhibition [6] 4.58% | outcome [7]
25%: max response [6, 20]
17%: max response [6, 19]
active: Potency [10] 3.16 µM

c1nc(NCCN2CCOCC2)c2cc(-c3ccc4c(c3)OCO4)ccc2n1
12.8%: max response [6, 20]
2.73%: max response [6, 19]
inactive: activity change, negative = inhibition [11] -13.5% | activity change, negative = inhibition [13] 1.02% | activity, negative = inhibition [2] -4.03% | Potency [8] > 46 µM | Potency [3] > 46 µM | Potency [4] | Potency [5] | Potency [9] | Potency [16] | outcome [17] | activity change, negative = inhibition [6] 10.6% | Potency [18] | outcome [7]
active: Potency [12] 2.51 µM | Potency [14] 5.01 µM | Potency [15] 7.94 µM

COCC(=O)N1CCC2(CCN(Cc3ccc(C#N)cc3)CC2)CC1
inactive: activity change, negative = inhibition [11] -9.28% | activity, negative = inhibition [2] -0.16% | Potency [3] > 46 µM | Potency [4] | Potency [5] | activation [10] 4.64% | activity change, negative = inhibition [6] 4.27% | outcome [7]
24.9%: max response [6, 20]
17%: max response [6, 19]

O=C(c1ccco1)N1CCC[C@@]2(CCN(c3ccccn3)C2)C1
30%: max response [6, 20]
inactive: activity change, negative = inhibition [11] 4.46% | activity change, negative = inhibition [13] -3.78% | activity, negative = inhibition [2] -0.822% | Potency [3] > 46 µM | Potency [4] | Potency [5] | activity change, negative = inhibition [6] 4.34% | outcome [7]
22.6%: max response [6, 19]

O=C(c1csnn1)N1CCC2(CCN(Cc3ccccc3)CC2)CC1
4.52%: max response [6, 19]
1.17%: max response [6, 20]
inactive: activity change, negative = inhibition [11] 13.9% | Potency [12] | activity, negative = inhibition [2] -0.255% | Potency [3] > 46 µM | Potency [4] | Potency [5] | activity change, negative = inhibition [6] -4.6% | outcome [7]

CC(C)CN1CCCC2(CCN(C(=O)c3cccc(F)c3)CC2)C1
inactive: activity change, negative = inhibition [11] -3.93% | Potency [12] | activity, negative = inhibition [2] -0.516% | Potency [3] > 46 µM | Potency [4] | Potency [5] | Potency [9] | activity change, negative = inhibition [6] 2.15% | outcome [7]
24.2%: max response [6, 20]
18.6%: max response [6, 19]
